D3 antag: D3 dopamine receptor (human) antagonism; D3R cells, DiscoveRx beta-arrestin luminescence, antagonist mode; stronger effect = lower value; 360,000 compounds, 2.5% hits; P35462; max response, negative = inhibition, %; AID 652054; in the data active = max response below about -50%; inconclusive = no clear call, values can overlap the other calls; also: % is scaled to controls: 0 for no effect and ±100 for the full control effect
Target sequence (P35462 whole entry, looked up): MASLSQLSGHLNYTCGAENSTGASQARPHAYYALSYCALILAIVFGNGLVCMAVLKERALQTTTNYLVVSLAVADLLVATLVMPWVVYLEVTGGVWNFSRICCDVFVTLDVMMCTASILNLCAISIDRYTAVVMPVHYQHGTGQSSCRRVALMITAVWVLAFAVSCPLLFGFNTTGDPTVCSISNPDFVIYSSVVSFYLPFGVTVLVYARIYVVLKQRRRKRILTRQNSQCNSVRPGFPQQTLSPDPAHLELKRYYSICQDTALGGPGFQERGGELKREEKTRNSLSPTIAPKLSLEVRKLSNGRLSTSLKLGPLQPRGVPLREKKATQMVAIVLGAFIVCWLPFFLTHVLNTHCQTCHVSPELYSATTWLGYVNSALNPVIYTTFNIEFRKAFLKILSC
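Cells expressing the human receptor were seeded at 1500 cells/well, incubated overnight at 37 degrees C in 5% CO2, then exposed to library compounds with dopamine controls for 90 minutes at 37 degrees C before luminescent detection.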
ERG-DNA inh: inhibitors of human ERG Ets domain-DNA interaction | Potency, µM (highest dose often 76.9 µM), for the others: at the highest dose FP activity, negative = inhibition, usual class: inhibitors | AID 624246 | fluorescence polarization, His-ERG Ets domain / labelled DNA | 370,000 compounds, 0.028% hits | P11308; active = well fitted inhibition curve with a large enough effect in the polarisation, with a control signal flat; inconclusive = small, poorly fitted or top-dose-only effect, or effect the other way, or a change in a side signal; inactive = no such curve, though single readings can be large or run the other way; the % refers to the polarisation;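 also: polarization taken with two DNA probes labelled with fluorescein and Texas red; potency is read from the fitted curve at half-maximal effect; % of control where 0% means no effect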
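His-tagged ERG Ets domain (1 uM in the protein solution; 300mM KCl, 50mM Tris-HCl, 1mM EDTA, 1mM DTT, pH 7.5) received compound, then a probe mix of 5 nM fluorescein-DNA and 100nM Texas-615-DNA. Fluorescence polarization was read for both dyes.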
D1 PAM: human D1 dopamine receptor positive modulation; HEK293 TREx D1 cells, calcium flux, dopamine EC20 potentiation; potentiation, % at 10 µM; 360,000 compounds, 0.036% hits; AID 504651; in the data active = potentiation above about 30%; also: 0% is about no effect
D1 ag: agonists of human D1 dopamine receptor; 360,000 compounds, 1% hits; P21728; activation, % at 2 µM; HEK293 T-REx D1 cells, calcium flux, agonist mode; in the data active = activation above about 30%; also: 0% is about no effect
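Inducible HEK293 T-REx D1 cells, force-coupled to calcium signalling, were plated at 4000 cells/well with tetracycline and held overnight at 30 C. After no-wash calcium dye loading, compound-evoked calcium rise over 180 s flagged agonists.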
DRD3 agonist: activates the human D3 dopamine receptor; P35462; D3R DiscoveRx beta-arrestin cells, luminescence, 90 min; max activation, %; 410,000 compounds, 0.58% hits; AID 652048; in the data active = max activation above about 30%; also: 0% is about no effect
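Cells at 1500/well, incubated overnight, then treated with pinned compounds (dopamine as control) for 90 min at 37 degrees C. DiscoveRx reagent added for 30 - 60 minutes at room temperature; luminescence read.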
D1 antag: human D1 dopamine receptor antagonism; HEK293 TREx D1 cells, calcium flux, dopamine EC80; stronger effect = lower value; P21728; activity change, negative = inhibition, % at 10 µM; 360,000 compounds, 3.2% hits; in the data active = activity change below about -30%; also: % is scaled to controls: 0 for no effect and ±100 for the full control effect
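Tetracycline-induced HEK293 T-REx cells with force-coupled D1 receptor were loaded with a no-wash calcium dye. Compound was added after a 10 s baseline and read kinetically for 180 s; EC80 dopamine was then added and calcium flux followed another 180 s.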
The depositor's hits bear a star; ? = inconclusive; / = not tested or not shown. Shown are actives, neighbours in structure and some others; about 6.1% of the full set was active somewhere.

SMILES	D3 antag	ERG-DNA inh	D1 PAM	D1 ag	DRD3 agonist	D1 antag
CSCCC(/C(O)=C(\C#N)c1nc2ccccc2[nH]1)N1C(=O)c2ccccc2C1=O (stereo unspecified)	-12	-6%	2	1	-5	-31*
Cc1cc(O)ccc1C1(c2ccc(O)cc2C)OC(=O)c2ccccc21	-5	-4%	0	9	2	5
CCc1ccccc1OCc1nc2ccc(S(=O)(=O)N3CCOCC3)cc2[nH]1	-56*	-1%	0	0	-2	/
Cc1cc(N2CCCC2)c(F)cc1/C=C\[N+](=O)[O-]	-7	2%	23	400*	-2	15
Cc1ccc2c(c1)N(CC(=O)N1CCc3ccccc3C1)C(=O)CO2	-21	0%	1	4	0	2
CCc1ccc(S(=O)(=O)/N=C2\C=C(Nc3cccc(C(=O)O)c3)C(=O)c3ccccc32)cc1	-93*	16%	-4	0	-37	10
O=C(c1ccccc1)N(CCCn1ccnc1)C(c1ccccc1)c1nc2ccccc2[nH]1 (stereo unspecified)	0	/	/	/	0	/
COc1ccc(NC(=O)C2Cc3c(-c4cccc(C(C)=O)c4)ccnc3O2)cc1OC (stereo unspecified)	-20	/	/	/	-1	/
COc1ccc(-n2ncc(C(C)NS(=O)(=O)c3cc(C)sc3C)c2C)cc1 (stereo unspecified)	0	/	/	/	-8	/
Cc1cccc(C)c1-n1nnnc1C(c1ccnc2ccccc12)N1CCCC1 (stereo unspecified)	-56*	/	/	/	-10	/
COc1cccc2cc(C(=O)OC(C)C(=O)c3ccc(C)cc3)c(=O)oc12 (stereo unspecified)	-4	9%	4	3	7	-4
c1ccc2c(Nc3nc(N4CCOCC4)c4ccccc4n3)cccc2c1	2	-3%	-22	1	-5	-48*
Cc1cc(S(=O)(=O)N2CCOCC2)ccc1OCC(=O)Nc1ccc(F)c(Cl)c1	-15	?	/	20	-8	-23
COC(=O)c1ccc(NC(=O)CSc2nc3c(c(=O)n(C)c(=O)n3C)n2Cc2ccccc2)cc1	/	-13%	2	-1	9	0
CN(CC(=O)Nc1ccc(F)cc1)C(=O)COc1ccccc1Cc1ccccc1	-16	-9%	-3	23	-25	-85*
CCOc1ccc(N2C(=O)CC(NC3CCN(C(=O)c4cccs4)CC3)C2=O)cc1 (stereo unspecified)	18	2%	-4	79*	0	29
COc1ccc(/C=C/C(=O)Nc2sc3c(c2C(N)=O)CCC(C)C3)cc1OC (stereo unspecified)	/	-2%	1	0	37*	-13
Cc1ccc(S(=O)(=O)N2CCN(S(C)(=O)=O)C2)cc1	49	2%	-2	3	18	-11
CCOc1ccc(Sc2cc(C(=O)NCc3ccccc3Cl)c3ccccc3n2)cc1	/	2%	-2	4	0	-36*
CCCc1cc(C(=O)Nc2nccs2)cs1	-51*	-6%	-9	2	-6	4
CCc1ccc(Nc2ncnc3c2cnn3-c2cc(Cl)ccc2C)cc1	/	3%	-2	-1	-4	-10
CCOC(=O)c1c(C)[nH]c(C)c1S(=O)(=O)N1CCC(C(=O)NCc2ccccc2Cl)CC1	/	-8%	-3	7	-3	9
Cc1nnc(SCC(=O)N2CC(=O)Nc3ccccc32)n1Cc1ccccc1	-66*	1%	6	1	-6	-7
O=C(NCCN1C(=O)S/C(=C\c2ccccc2F)C1=O)C1=COCCO1	29	6%	-5	12	3	-30
CSc1ccc(S(=O)(=O)NCCOc2ccccc2C)cc1	-9	-3%	-7	9	-11	-31*
SMILES	D3 antag	ERG-DNA inh	D1 PAM	D1 ag	DRD3 agonist	D1 antag
COC(=O)CCCN=C1SCCN1Cc1ccccc1	-15	4%	4	2	-16	-1
CCOc1ccc(NC(=O)Nc2cc(OCC(F)(F)F)cc(OCC(F)(F)F)c2)cc1	0	23%	-3	17	4	-37*
O=C(NCCN1CCN(c2ccccc2)CC1)Nc1cccc(Cl)c1	?	4%	-8	11	13	-27
CSc1ccc(C2C(C#N)=C(N)Oc3c2ccc(=O)c2c(C)oc(C)c32)cc1 (stereo unspecified)	-51*	?	-1	28	-13	-13
COC(=O)c1ccc(NC(=S)NCCc2ccccc2)cc1	13	3%	-8	12	-5	-10
Cn1c(=O)oc2cc(S(=O)(=O)CCC(=O)NCc3ccccc3)ccc21	/	3%	-2	1	-11	-5
COc1cc([N+](=O)[O-])cc(/C=N/N(CCC#N)C(C)=O)c1O	-59*	?	16	1	-12	5
O=C(N/N=C/c1ccc2nccnc2c1)c1cccc([N+](=O)[O-])c1	12	1%	7	2	3	-6
NC(=O)C1CCN(C(=O)COc2ccc(S(=O)(=O)NC3CCCC3)cc2)CC1	12	1%	-2	-1	9	-3
COc1ccc(OCC(O)CN2CCCC2)cc1 (stereo unspecified)	-8	1%	-6	4	8	-8
Cc1c(OCC(=O)NCC(O)c2ccccc2)ccc2c(-c3ccccc3)cc(=O)oc12 (stereo unspecified)	35	7%	0	2	33*	2
O=S(=O)(Cc1ccccc1Cl)N1CCN(Cc2ccc3c(c2)OCO3)CC1	16	/	4	41*	-2	-34*
COc1ccc(NC(=O)CC2Oc3ccccc3NC2=O)cc1 (stereo unspecified)	3	-6%	-16	1	2	-40*
Cc1c(CN(C)CCc2ccccc2)c(=O)n(-c2ccccc2)n1C	-77*	9%	-5	2	-29	12
CC(=Nc1ccc(C)cc1C)c1sc2ccccc2c1O	-3	1%	-6	21	-5	-12
COc1ccc(Br)cc1CN1CCN(C(=O)c2ccco2)CC1	-61*	-10%	-7	2	-43	7
CC(C)C(OC(=O)C1CCCO1)C(=O)NC1CCCC1 (stereo unspecified)	5	1%	1	1	6	8
c1cncc(-c2nc(NCc3cccs3)c3ccccc3n2)c1	10	-3%	-4	3	4	-3
O=C(COc1coc(CN2CCc3ccccc32)cc1=O)N1CCCCC1	-17	2%	-3	0	-8	-7
O=C1CC(N2CCN(c3cccc(C(F)(F)F)c3)CC2)C(=O)N1c1ccccc1 (stereo unspecified)	-29	-5%	-4	53*	-4	-2
COc1ccc(S(=O)(=O)Nc2cccc(S(=O)(=O)N3CCCCC3)c2)cc1	4	-3%	/	/	6	/
COc1ccccc1N(C)S(=O)(=O)c1ccc(C(=O)N(C)Cc2ccc(OC(F)F)cc2)cc1	14	4%	0	19	-5	-41*
O=C(c1ccccc1)c1ccc(Sc2ccc([N+](=O)[O-])cc2)cc1	-7	-3%	-2	16	6	-31*

Screening data (PubChem)
